Measured values: paper PMC4336329 (PLoS ONE, 2015)
About 14,000 (4.5%) of roughly 310,000 compounds showed an effect of 50% or more. The effect is printed as a negative number. The list comes from a sample in which strong results are over-represented; it also holds similar structures and randomly drawn compounds.

Target: human ether-à-go-go-related gene (hERG) potassium channel (human, UniProt Q12809)
Experiment: primary screen, population patch clamp on CHO cells stably expressing hERG; higher = less effect of the substance
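Note: peak tail current of the secondary pulse compared with the same well before compound.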

Chain of human ether-à-go-go-related gene (hERG) potassium channel (Q12809 whole entry, looked up): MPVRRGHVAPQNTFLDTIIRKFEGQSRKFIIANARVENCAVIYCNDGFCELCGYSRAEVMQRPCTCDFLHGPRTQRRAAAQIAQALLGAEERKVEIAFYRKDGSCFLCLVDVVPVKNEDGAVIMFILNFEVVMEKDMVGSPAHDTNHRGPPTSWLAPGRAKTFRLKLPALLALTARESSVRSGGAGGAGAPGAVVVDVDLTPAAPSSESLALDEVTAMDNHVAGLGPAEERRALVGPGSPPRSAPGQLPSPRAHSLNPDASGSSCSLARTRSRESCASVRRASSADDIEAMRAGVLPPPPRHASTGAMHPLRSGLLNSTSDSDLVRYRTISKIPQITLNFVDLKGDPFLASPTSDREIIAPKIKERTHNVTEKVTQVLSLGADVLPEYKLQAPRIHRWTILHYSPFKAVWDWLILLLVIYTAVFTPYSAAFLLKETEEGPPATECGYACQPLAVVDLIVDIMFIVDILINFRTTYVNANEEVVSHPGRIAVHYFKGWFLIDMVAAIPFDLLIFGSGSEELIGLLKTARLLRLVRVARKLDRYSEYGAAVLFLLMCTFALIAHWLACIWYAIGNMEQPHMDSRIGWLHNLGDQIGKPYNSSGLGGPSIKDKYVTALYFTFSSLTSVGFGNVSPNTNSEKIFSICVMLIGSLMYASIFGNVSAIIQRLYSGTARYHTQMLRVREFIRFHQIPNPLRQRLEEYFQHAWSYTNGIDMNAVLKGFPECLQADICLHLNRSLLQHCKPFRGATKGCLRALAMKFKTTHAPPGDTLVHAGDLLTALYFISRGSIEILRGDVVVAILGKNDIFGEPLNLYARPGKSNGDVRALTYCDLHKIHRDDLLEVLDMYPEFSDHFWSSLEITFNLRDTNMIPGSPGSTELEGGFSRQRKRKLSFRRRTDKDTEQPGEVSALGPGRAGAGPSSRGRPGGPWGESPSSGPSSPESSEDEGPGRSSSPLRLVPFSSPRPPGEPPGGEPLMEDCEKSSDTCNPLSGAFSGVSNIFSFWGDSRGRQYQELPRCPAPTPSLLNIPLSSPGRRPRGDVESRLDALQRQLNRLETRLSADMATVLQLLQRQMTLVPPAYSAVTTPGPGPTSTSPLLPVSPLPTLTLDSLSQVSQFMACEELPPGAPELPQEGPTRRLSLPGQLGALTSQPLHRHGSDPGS

SMILES | hERG current change (%, negative = inhibition) at 10uM [%]
COc1ccc(-c2cc(C(F)F)nc(-n3nc(C)cc3C)n2)cc1 | 11.7
COc1ccc(Cc2nnc(SCC(=O)Nc3ccc(C)cc3C)[nH]c2=O)cc1 | -16.8
Cc1ccc(-n2c(SCC(N)=O)nnc2-c2ccccn2)cc1C | 8.79
CCOC(=O)C1Sc2[nH]c(=O)sc2C(c2ccc(Cl)cc2)C1C(=O)OCC (stereo not shown) | -1.1
Cc1cccc(CC(=O)N2CCN=C2SCc2ccc([N+](=O)[O-])cc2)c1 | -11.8
Cc1c(NC(=O)COC(=O)/C=C/c2cccc(Br)c2)c(=O)n(-c2ccccc2)n1C | -15.8
Cc1c(C(=O)NCc2ccccc2)oc2ccc(S(=O)(=O)N3CCCC3)cc12 | 2.65
CCOC(=O)C1(CCOc2ccccc2)CCN(Cc2ccc(OC)cc2)CC1 | -75.1
COc1ccc2[nH]cc(C(=O)C(=O)N3CCCCC3)c2c1 | 5.35
CC(C)Oc1cccc(C(=O)Nc2ccc(NC(=O)c3ccco3)cc2)c1 | 6.06
COc1ccc(Cn2c(CCC(=O)Nc3ccccc3)nc3cccnc32)cc1 | -9.7
CCN1CCCC1CNC(=O)Cn1cccc1C(=O)c1ccccc1 (stereo not shown) | -3.53
CN(CCOc1ccccc1)C(=O)c1cc([N+](=O)[O-])cc([N+](=O)[O-])c1 | -56.9
COc1ccc(-c2c[n+](CC(=O)c3cccs3)c3n2CCC3)cc1.[Br-] | 10.4
Cc1cc(=O)oc2c(C)c(OCC(=O)N3CCN(C(=O)C4COc5ccccc5O4)CC3)ccc12 (stereo not shown) | -50.4
Cc1ccccc1S(=O)(=O)Cc1ccc(C(=O)NCCCN2CCN(C)CC2)o1 | -1.6
O=C(NCc1ccccc1)c1ccc(Oc2ccc(C(=O)NCc3ccccc3)cc2)cc1 | -3.44
CC(SCc1ccccc1)C(=O)NC1CCCC1 (stereo not shown) | 3.27
COc1ccc(S(=O)(=O)N(CC(=O)O)c2ccc(C)cc2)cc1 | 4
Cl.c1ccc(NNC2=NCCCCC2)cc1 | 8.92
COC(=O)C1=C(c2ccc(C(C)=O)cc2)C[C@@H]2CC[C@H]1N2C(=O)NCc1ccc(C(F)(F)F)cc1 | 30
CCC(=O)NN1CCN(c2ccncc2S(=O)(=O)N2CCCCC2)CC1 | 5.14
CCn1c(=O)cc(OCC(=O)N2CCN(c3ccc(F)cc3)CC2)c2ccccc21 | -69.8
CC(C)(C)NC(=O)c1ccc2c(c1)N(CC(=O)NC1CCCC1)C(=O)C(C)(C)O2 | 8.72
COc1cccc(C(=O)Oc2ccc3ccc(=O)oc3c2)c1 | 42.3
Brc1nc(-c2ccccc2)nc(-c2ccccc2)c1Br | -5.38
CN(C)c1nc(N)c([N+](=O)[O-])c(NCc2ccccc2)n1 | 4.16
CCOC(=O)c1ccc(NC(=O)c2ccc(NC(=O)C3CCCO3)cc2)cc1 (stereo not shown) | 17

SMILES | hERG current change (%, negative = inhibition) at 10uM [%]
CCOC(=O)c1c(NC(=O)c2cccs2)sc(C(=O)N2CCOCC2)c1C | -55.5
Cc1cc2nc(CCN3CCOCC3)n(S(=O)(=O)c3ccc(C(C)(C)C)cc3)c2cc1C | -3.7
CC1=C(C(=O)OCC2CCCO2)C(c2ccccc2)C2=C(CCCC2=O)N1 (stereo not shown) | 11.2
CC(=O)OC[C@H]1O[C@@H](Sc2cccc3cccnc23)[C@H](OC(C)=O)[C@@H](OC(C)=O)[C@@H]1OC(C)=O | -11.4
Fc1cccc2sc(Nc3nc4cc5c(cc4s3)OCO5)nc12 | 20.3
O=C(C/C=N/OCc1ccc(Cl)cc1Cl)c1ccccc1 | -6.79
CC(=O)N1CCN(c2ncnc3sc(-c4ccccc4)cc23)CC1 | -44.4
COc1ccc2c(c1)CC/C2=N\NC(=O)c1ccccc1 | -3.69
Cc1ccc(NC(=O)Cn2cc(C=O)c3ccccc32)cc1 | 17.5
O=C(CN1C(=O)NC2(CCCCCC2)C1=O)N1CCN(c2ccccc2)CC1 | -2.9
COc1ccccc1NS(=O)(=O)c1ccc(-c2cc(C)no2)s1 | -69.5
NC(=O)C1CCN(C(=O)CCCCCn2c(=O)[nH]c3ccsc3c2=O)CC1 | 0.397
O=C(CSc1nnc(-c2ccc(OC(F)F)cc2)o1)N1CCOCC1 | -57
O=S(=O)(Nc1nc2ccc(S(=O)(=O)N3CCCC3)cc2s1)c1ccc(F)cc1 | -2.68
C=CCn1c(SCC(=O)N2CCN(c3ccccc3)CC2)nnc1-c1ccco1 | -25.7
Cc1ccc(OCC(=O)NNC(=O)C2CCN(c3ncccn3)CC2)cc1 | -18.6
CN1C(=O)c2ccc(C(=O)Nc3ccccc3O)cc2C1=O | 4.6
O=C(Nc1ccc2c(c1)OCO2)C1CC1(Cl)Cl (stereo not shown) | 3.77
CSc1cccc(NC(=O)C2C3C=CC4(O3)C2C(=O)N(CCN2CCOCC2)C4C(=O)NC2CCCCC2)c1 (stereo not shown) | 9.21
CCC1=NN2C(=N)/C(=C\c3cccn3-c3ccc(C)cc3C)C(=O)N=C2S1 | -5.33
COC(=O)Cc1c[nH]c2cccc(OCC(O)CN(Cc3ccc([N+](=O)[O-])cc3)C(C)(C)C)c12.Cl (stereo not shown) | -4.66
O=C(c1ccco1)N1CCN(C(=O)c2cc3c(=O)oc4ccccc4c3s2)CC1 | -62.9
C/C(=N/NC(=O)CNC(=O)C1COc2ccccc2O1)c1ccc([N+](=O)[O-])cc1 (stereo not shown) | -64.7
CN(Cc1cc2ccccc2[nH]c1=O)C(=O)C1CCCCC1 | -71.6
O=C(CN(C(=O)C1CSC(=O)C1)c1ccccc1F)NCc1ccc2c(c1)OCO2 (stereo not shown) | -12.4
O=C(O)c1ccc(Br)cn1 | 9.73
CCC(=O)N(c1nnc(SCC(=O)NN2C(=O)NC3(CCC(C)CC3)C2=O)s1)C1CC1 (stereo not shown) | -5.47
